In the supplement of paper PMC6897291:
Counter-ions that a name gives are not always drawn.

System: RIVA
Experiment: growth inhibition by drug plus 177Lu-lilotomab satetraxetan (1 - RLU/untreated control) (fraction); higher = stronger inhibition
Conditions: 100 nM; time (day): 5; 177Lu-lilotomab satetraxetan 0.5 ug/ml
Method in brief: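 A radiolabelled anti-CD37 antibody conjugate (~600 MBq/mg) was applied for 18 h at 0.5 µg/ml to RIVA and 1 µg/ml to U-2932 cells, with untreated cells run alongside. All cells were washed and seeded at 3,000 cells/well onto library-printed plates at 10/100 nM (RIVA) or 10/1,000 nM (U-2932). Growth inhibition was based on RealTime-Glo luminescence compared with untreated no-drug wells. Daily reads began on day 3 after 1 h at 37°C, with each value being 1 − RLU/mean of the 48 such wells on that plate.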

Compound | growth inhibition by drug plus 177Lu-lilotomab satetraxetan
Nc1nc2[nH]cc(CCc3ccc(C(=O)N[C@@H](CCC(=O)O)C(=O)O)cc3)c2c(=O)[nH]1 [Pemetrexed] | 0.436
COc1cc2nccc(Oc3ccc(NC(=O)Nc4cc(C)on4)c(Cl)c3)c2cc1OC [Tivozanib (AV-951)] | 0.537
CCC(=O)N1CCN(c2ccc(-n3c(=O)ccc4cnc5ccc(-c6cnc7ccccc7c6)cc5c43)cc2C(F)(F)F)CC1 [Torin 1] | 0.565
COc1cccc2c1C(=O)c1c(O)c3c(c(O)c1C2=O)C[C@@](O)(C(=O)CO)C[C@@H]3O[C@H]1C[C@H](N)[C@@H](O)[C@H](C)O1 [Epirubicin Hydrochloride] | 0.949
Clc1ccc(Nc2nnc(Cc3ccncc3)c3ccccc23)cc1 [Vatalanib dihydrochloride (PTK787)] | 0.439
COc1cc2nccc(Oc3ccc(NC(=O)C4(C(=O)Nc5ccc(F)cc5)CC4)cc3)c2cc1OC [XL-184 free base (Cabozantinib)] | 0.529
C[C@@H](O[C@H]1OCCN(Cc2n[nH]c(=O)[nH]2)[C@H]1c1ccc(F)cc1)c1cc(C(F)(F)F)cc(C(F)(F)F)c1 [Aprepitant (MK-0869)] | 0.441
COc1cc2c(cc1O)CC[C@@H]1[C@@H]2CC[C@]2(C)[C@@H](O)CC[C@@H]12 [2-Methoxyestradiol] | 0.422
CNCc1ccc(-c2[nH]c3cc(F)cc4c3c2CCNC4=O)cc1 | 0.574
CC[C@@]1(O)C(=O)OCc2c1cc1n(c2=O)Cc2cc3c(CN(C)C)c(O)ccc3nc2-1 [Topotecan HCl] | 0.91
Nc1cc(C(F)(F)F)c(-c2cc(N3CCOCC3)nc(N3CCOCC3)n2)cn1 | 0.402
CC(C)(C)c1ccc(S(=O)(=O)/C=C/C#N)cc1 | 0.508
C[C@]1(c2nc3c(C(N)=O)cccc3[nH]2)CCCN1 [ABT-888 (Veliparib)] | 0.442
Cc1ccc(NC(=O)c2ccc(CN3CC[C@H](N(C)C)C3)c(C(F)(F)F)c2)cc1Nc1nccc(-c2cncnc2)n1 [Bafetinib (INNO-406)] | 0.513
C[C@]12CC[C@@H]3c4ccc(O)cc4CC[C@H]3[C@@H]1CCC2=O [Estrone] | 0.447
O=C(c1ccc(OCCN2CCCCC2)cc1)c1c(-c2ccc(O)cc2)sc2cc(O)ccc12 [Evista (Raloxifene Hydrochloride)] | 0.477
CCN(CC)CCNC(=O)c1c(C)[nH]c(/C=C2\C(=O)Nc3ccc(F)cc32)c1C [Sunitinib Malate (Sutent)] | 0.387
CCOc1ccc(Nc2nc(-c3c(C)nc4ccccn34)cs2)cc1 | 0.97
C=CC(=O)N1CCC[C@@H](n2nc(-c3ccc(Oc4ccccc4)cc3)c3c(N)ncnc32)C1 | 0.919

Compound | growth inhibition by drug plus 177Lu-lilotomab satetraxetan
CS(=O)(=O)c1cccc(CNc2nc(Nc3ccc4c(c3)CCC(=O)N4)ncc2C(F)(F)F)c1 | 0.352
CC(NC(=O)c1ccccc1/N=C/c1c(O)ccc2ccccc12)c1ccccc1 (stereo not drawn) [Sirtinol] | 0.536
CN(Cc1cnc2nc(N)nc(N)c2n1)c1ccc(C(=O)N[C@@H](CCC(=O)O)C(=O)O)cc1 [Abitrexate (Methotrexate)] | 0.483
OCCn1cc(-c2cnc3nnn(Cc4ccc5ncccc5c4)c3n2)cn1 | 0.467
COc1cc(Nc2ncc(F)c(Nc3ccc4c(n3)NC(=O)C(C)(C)O4)n2)cc(OC)c1OC [R406(free base)] | 0.581
COc1cccc2c1C(=O)c1c(O)c3c(c(O)c1C2=O)C[C@@](O)(C(=O)CO)C[C@@H]3O[C@H]1C[C@H](N)[C@H](O)[C@H](C)O1 [Doxorubicin (Adriamycin)] | 0.952
CN(NC(=O)CC(=O)NN(C)C(=S)c1ccccc1)C(=S)c1ccccc1 [Elesclomol] | 0.987
CN(C)CCOc1ccc(/C(=C(/CCCl)c2ccccc2)c2ccccc2)cc1 [Toremifene Citrate (Fareston, Acapodene)] | 0.713
CN1CCN(CCOc2cc(OC3CCOCC3)c3c(Nc4c(Cl)ccc5c4OCO5)ncnc3c2)CC1 [Saracatinib (AZD0530)] | 0.549
CC(C)C[C@H](NC(=O)[C@H](Cc1ccccc1)NC(=O)c1cnccn1)B(O)O [Bortezomib (Velcade)] | 0.989
Cn1cncc1[C@@](N)(c1ccc(Cl)cc1)c1ccc2c(c1)c(-c1cccc(Cl)c1)cc(=O)n2C [Tipifarnib (Zarnestra)] | 0.511
COC(=O)c1ccc2c(C(=Nc3ccc(N(C)C(=O)CN4CCN(C)CC4)cc3)c3ccccc3)c(O)[nH]c2c1 [BIBF1120 (Vargatef)] | 0.366
CC[C@@H]1/C=C(\C)C[C@H](C)C[C@H](OC)[C@H]2O[C@@](O)(C(=O)C(=O)N3CCCC[C@H]3C(=O)O[C@H](/C(C)=C/[C@@H]3CC[C@H](Cl)[C@H](OC)C3)[C@H](C)[C@@H](O)CC1=O)[C@H](C)C[C@@H]2OC [Pimecrolimus] | 0.716
CN(C)CCOc1ccc(-c2nc(-c3ccncc3)c(-c3ccc4c(c3)CC/C4=N\O)[nH]2)cc1 | 0.378
COc1ccc(CCN2CCN(CCCc3ccccc3)CC2)cc1OC | 0.119
CNC(=O)c1cc(Oc2ccc(NC(=O)Nc3cc(C(C)(C)C)nn3-c3ccc4ncccc4c3)c(F)c2)ccn1 [DCC-2036 (Rebastinib)] | 0.626
CCC(C)(C)C(=O)O[C@H]1C[C@@H](C)C=C2C=C[C@H](C)[C@H](CC[C@@H]3C[C@@H](O)CC(=O)O3)[C@H]21 [Simvastatin (Zocor)] | 0.501
CCc1ccc(CCOc2ccc(CC3SC(=O)NC3=O)cc2)nc1 (stereo not drawn) [Pioglitazone (Actos)] | 0.498
O=C(O)C(Cc1c[nH]c2ccccc12)N1C(=O)c2ccccc2C1=O (stereo not drawn) | 0.397
